According to PubChem BioAssay AID1259422 (The Scripps Research Institute Molecular Screening Center, 2018):
“And” between values parts separate entries of the source, which are not always exact repeats. Equal entries are not always repeated. About 9,300 (1.5%) of roughly 640,000 compounds were called active. Rule as the data show it: active = inhibition above about 32%; inactive = the rest. The sample as a whole holds a higher share of actives than the screen did.

Assay: TEAD-YAP interaction inhibition, primary screen, TEAD-YAP interaction inhibitor project, luminescence, HEK-TIYL cells (AID 1259422);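 also: 0% = median of test compound wells and 100% = reference inhibitor wells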
Conditions: TEAD-Gal4/YAP UAS-luciferase luminescence, at 9.12 µM, stronger effect = higher value

Row | SMILES | inhibition
1 | CCN(Cc1ccccc1)S(=O)(=O)c1ccc(F)c(C(=O)Nc2ccc(C)cc2)c1 | -16.5% (inactive)
2 | Cc1ccc(S(=O)(=O)CCc2nnc(NC(=O)c3ccc([N+](=O)[O-])cc3)s2)cc1 | -5.17% (inactive)
3 | O=C(c1cc(COc2ccc(F)cc2Cl)on1)N1C[C@@H]2CCC[C@H]1C2 | -37.5% (inactive)
4 | CCc1nnc2sc(-c3ccc(NC(=O)COc4ccccc4[N+](=O)[O-])cc3)nn12 | 1.75% (inactive)
5 | CC1(C2CCN(C(=O)c3ccc(N4CCCCC4)cc3)CC2)NC(=O)NC1=O (stereo unspecified) | -7.9% (inactive)
6 | CCCCSc1nnc2c(n1)OC(c1cccc(Cl)c1)Nc1ccccc1-2 (stereo unspecified) | -39.8% (inactive)
7 | Cc1ccc(Nc2nc(N/N=C/c3ccccc3O)nc(N3CCOCC3)n2)cc1Cl | -11% (inactive)
8 | C[C@H]1O[C@@H](O[C@H]2[C@@H](O)C[C@H](O[C@H]3[C@@H](O)C[C@H](O[C@H]4CC[C@]5(C)C6C[C@@H](O)[C@]7(C)[C@@H](C8=CC(=O)OC8)CC[C@]7(O)C6CC[C@@H]5C4)O[C@@H]3C)O[C@@H]2C)C[C@H](O)[C@@H]1O (stereo partly specified) | 99.7% (active) and 101% (active)
9 | N#CC1=C(N)Oc2ccc3ccccc3c2C1c1ccc(F)cc1 (stereo unspecified) | -0.56% (inactive)
10 | CCOc1ccc(/C=N/NC(=O)c2cc(-c3cccs3)[nH]n2)cc1 | -4.12% (inactive)
11 | CCOC(=O)c1c(NC(=O)CSc2nnc(CNC(=O)c3ccc([N+](=O)[O-])cc3)n2CCc2ccccc2)sc2c1CCCCC2 | -6.86% (inactive)
12 | CS(=O)(=O)c1ncc(Cl)c(C(=O)Nc2ccc(Cl)c(C(F)(F)F)c2)n1 | 51% (active)
13 | CCC(C(=O)NC(C)C)n1nc(C)c2sc3ccccc3c2c1=O (stereo unspecified) | 4.5% (inactive)
14 | Cc1c(CN2CCCC(CNC(=O)c3ccc4c(c3)OCO4)C2)[nH]c2ccccc12 (stereo unspecified) | 13.5% (inactive)
15 | O=C(/C=C/c1ccc(F)cc1)Nc1ccccc1F | 79.4% (active)
16 | COc1ccc2nc(NC(=O)CSc3nnnn3-c3ccccc3)sc2c1 | 8.33% (inactive)
17 | CCn1cc(C(=O)Nc2ccc(N3CCOCC3)cc2)c(=O)c2ccc(C)nc21 | -7.7% (inactive)
18 | COc1ccc(-c2cn3cc(C(=O)O)ccc3n2)cc1 | 15.8% (inactive)
19 | O=c1oc2ccccc2cc1-c1ccc(Cl)cc1 | -27% (inactive)
20 | O=C(NCc1cccc(C(F)(F)F)c1)c1csc(Nc2nccc3ccccc23)n1 | -0.98% (inactive)
21 | COc1ccccc1C1N=C(c2cccs2)CC(c2ccccc2O)N1 (stereo unspecified) | -31.6% (inactive)
22 | CCOc1ccc(S(=O)(=O)NCCOc2ccc(F)cc2)c(OCC)c1 | 10.6% (inactive)
23 | Cc1ncsc1C(=O)N1CCC(c2c(S(C)(=O)=O)cnc3ncnn23)CC1 | 11.5% (inactive)

Row | SMILES | inhibition
24 | CCOC(=O)c1sc2ncn(CC(=O)Nc3cccc(C(F)(F)F)c3)c(=O)c2c1C | 0.34% (inactive)
25 | c1cncc(Nc2nccc(Nc3ccc(N4CCOCC4)cc3)n2)c1 | 2.14% (inactive)
26 | Cc1cc(NC(=O)c2ccccc2Br)ccc1O | 77% (active)
27 | COc1ccc(Cl)cc1Nc1c(-c2ccc3c(c2)OCC(=O)N3)c(=O)c1=O | 2.85% (inactive)
28 | CCCn1c(SCC(=O)Nc2nc(C)cs2)nnc1-c1ccccn1 | 12.5% (inactive)
29 | Cc1nc2ccccn2c1C(=O)NCc1nc(-c2ccccc2)no1 | 36.5% (active)
30 | CCOc1cc2c(cc1OCC)N(CC)/C(=C\C=O)S2 | -11.6% (inactive)
31 | O=C(COc1ccccc1)N1CCN(c2ccccc2F)CC1 | 0.47% (inactive)
32 | COC(CNc1cc(-c2cccc(C(F)(F)F)c2)nc(-c2ccncc2)n1)OC | 14.2% (inactive)
33 | CCCN1C(=O)c2ccccc2NC1c1ccc(O)c(OC)c1 (stereo unspecified) | 45.1% (active)
34 | O=C(CSc1nc2ccccc2s1)Nc1ccc(O)c(C(=O)O)c1 | -2.73% (inactive)
35 | Cc1ccc(S(=O)(=O)Nc2ccc3oc(C)c(C(=O)NN)c3c2)cc1 | 10.1% (inactive)
36 | COc1ccccc1N1CCN(C(=O)c2ccc(Cl)c([N+](=O)[O-])c2)CC1 | 49% (active)
37 | COc1cc(C(=O)Nc2ccc(C(C)=O)cc2)c2ccccc2n1 | 47.1% (active)
38 | CC(=O)N1CCc2c(sc(NC(=O)CCSc3ccccc3)c2C(N)=O)C1 | 3.99% (inactive)
39 | CCOC(=O)c1c(NC(=O)/C=C/C(=O)O)sc(C)c1C | 28.1% (inactive)
40 | CCOC(=O)c1c(NC(=O)c2cccc(C)c2)sc2c1CCC2 | 1.21% (inactive)
41 | COc1ccc(N2CC(CNC(=O)c3cccs3)CC2=O)cc1 (stereo unspecified) | 6.17% (inactive)
42 | CCCCNC(=O)C(=O)NCCC1CCCCN1S(=O)(=O)c1ccc(C)cc1 (stereo unspecified) | 50.6% (active)
43 | Cc1sc2nc3n(c(=O)c2c1C)N=C(c1cccs1)CS3 | 50.3% (active)
44 | O=C(Nc1c(C(=O)N2CCC(Cc3ccccc3)CC2)cnn1-c1ccccc1)c1ccco1 | -7.49% (inactive)
45 | Oc1ccc(CCNc2nc(NCCN3CCOCC3)nc3c2ncn3-c2ccsc2)cc1 | 34.3% (active)
46 | O=C(Nc1cccc(O)c1)c1ccc(-c2ccccc2)cc1 | 83.8% (active)

Row | SMILES | inhibition
47 | CCCCC(CC)CNS(=O)(=O)c1ccc2c(c1)n(C)c(=O)c(=O)n2C (stereo unspecified) | -13.6% (inactive)
48 | CCC(=O)N1c2ccccc2C2=C(SC(C(=O)OC)=C(C(=O)OC)C23SC(C(=O)OC)=C(C(=O)OC)S3)C1(C)C | 3.65% (inactive)
49 | CCOC(=O)c1ccc2c(c1)C(=O)N(c1ccc3ccccc3c1)C2=O | -2.85% (inactive)
50 | COc1ccc(C(=O)N=c2sc3cc4c(cc3n2C)OCCO4)cc1OC | -1.41% (inactive)
51 | CCN(CC)C(=O)c1sc(NC(=O)c2cccc(OC)c2)c(C(=O)OC(C)C)c1C | 7.6% (inactive)
52 | O=C(N/N=C/c1ccc([N+](=O)[O-])o1)c1ccc(Cl)cc1Cl | 44.6% (active)
53 | Cc1ccc(Nc2ncccc2C(=O)N2CCCC2)c(C)c1 | -3.43% (inactive)
54 | c1c2c(cc3sc(N4CCCCC4)nc13)OCCO2 | 80.9% (active)
55 | COc1cc(/C=C2/SC(=Nc3ccccc3Cl)NC2=O)cc(OC)c1OC | -2.07% (inactive)
56 | Cc1nc(NC(=O)c2cc(Br)ccc2Cl)sc1C | -57.6% (inactive)
57 | CN(C)CCCn1c(-c2ccc(Cl)cc2)csc1=Nc1ccccc1 | 5.26% (inactive)
58 | CN(c1ncnc2c1cnn2-c1ccc(Cl)cc1)C1CCCCC1 | 63.9% (active)
59 | Cc1cnc(Nc2ccc(N3CCOCC3)cc2)nc1Nc1ccccc1-c1ncn[nH]1 | 68.8% (active)
60 | CCOc1ccc(CN2CCN(Cc3ccc(OC)c(OCC)c3)CC2)cc1 | -0.01% (inactive)
61 | Cc1ccc2nc(NCc3ccccc3)nc(-c3ccccc3)c2c1 | -0.32% (inactive)
62 | Cc1cccc2nc(CNC(=O)CCCn3nnnc3CN3CCC(C)CC3)cn12 | 3.48% (inactive)
63 | Cc1cc(NC(=O)Cc2nn(C)c(=O)c3ccccc23)ccc1Br | 4.56% (inactive)
64 | COc1ccc(OCC(=O)Nc2nc3ccc(C)cc3s2)cc1 | -5.48% (inactive)
65 | CCCCOC(=O)C1=C(C)NC2=C(C(=O)CC(C)(C)C2)C1c1ccc(Cl)cc1Cl (stereo unspecified) | 1.21% (inactive)
66 | COc1ccc(-c2nc(NCCN3CCOCC3)c3ncn(-c4ccccc4)c3n2)cn1 | 59.2% (active)
67 | Cc1cccc(Cc2cnc(NC(=O)COc3cccc(C)c3)s2)c1 | 5.87% (inactive)
68 | FC(F)(F)c1cccc(N2CCN(CCN3CCOCC3)CC2)c1 | -6.06% (inactive)
69 | O=C(/C=C/c1cccs1)N1CC[C@@H]2[C@H](CCCN2C(=O)c2ccc3[nH]ccc3c2)C1 | -4% (inactive)

Row | SMILES | inhibition
70 | C/C(=N/NC(=O)c1ccccn1)c1ccccc1 | 14.7% (inactive)
71 | Cc1ccc(C)c(OCC(=O)NC(C)(C)C)c1 | 1.69% (inactive)
72 | CCOc1cc(CN2CCC(C(=O)NCCc3ccccc3)CC2)ccc1O | -8.29% (inactive)
73 | O=C(CCl)Nc1c(C(=O)C2CC2)oc2ccccc12 | -1.47% (inactive)
74 | Cc1cccc(C(=O)OCC(=O)NC2CCCCC2C)c1O (stereo unspecified) | 7.9% (inactive)
75 | O=C(O)c1cc(-c2ccc(-c3ccccc3)cc2)nc2ccccc12 | 84.8% (active)
76 | COc1ccccc1N1CCN(C(=O)c2n[nH]c(=O)c3ccccc23)CC1 | 59% (active)
77 | Cc1ccccc1-n1c(SCC(=O)c2c[nH]c3ccccc23)nnc1-c1cccnc1 | 48.9% (active)
78 | CCCn1nnnc1NC(=S)NC(=O)c1cc2ccccc2o1 | 35.9% (active)
79 | O=C(Cn1cnc2ccccc21)N/N=C/c1ccc(Cl)c(Cl)c1 | 1.91% (inactive)
80 | COc1ccccc1N1CCN(C(=O)CSc2nc3ccccc3c(=O)n2Cc2cccs2)CC1 | -7.66% (inactive)
81 | O=C(CCSc1ccccc1)Nc1cccc2ccc(-n3ccnc3)nc12 | -3.58% (inactive)
82 | CC1=C(C(=O)OCC2CCCO2)C(c2cccs2)C2=C(CC(c3cccs3)CC2=O)N1 (stereo unspecified) | 9.36% (inactive)
83 | COc1ccc(-c2cccc(C(=O)Nc3ccc(Oc4ccccc4)cc3)n2)cn1 | -3.01% (inactive)
84 | CCOC(=O)C1=C(C)NC(C)=C(C(=O)OCC)C1c1ccc(C2C(C(=O)OCC)=C(C)NC(C)=C2C(=O)OCC)cc1 | 8.31% (inactive)
85 | O=C(CO/N=C/c1ccccc1)N=Nc1c(O)[nH]c2ccccc12 | 5.66% (inactive)
86 | CCCCOc1ccc(-c2[nH]nc3c2C2(C(=O)Nc4ccc(C)c(Br)c42)C(C#N)=C(N)O3)cc1 (stereo unspecified) | 3.07% (inactive)
87 | Cc1ccc2cccc(SCC(=O)Nc3ccc(Br)cc3)c2n1 | 17.4% (inactive)
88 | CC1(C)CC(=O)C(N=Nc2cc(C(N)=O)c(Cl)cc2Cl)=C(O)C1 | -1.09% (inactive)
89 | O=C(NC1(c2ccc3c(c2)OCO3)CCCC1)c1cscn1 | 5.97% (inactive)
90 | COCCNc1cc(-c2ccc(F)cc2)nc(C)n1 | -31.9% (inactive)
91 | COc1cc(NC(=O)c2ccccc2)c(C(=O)O)cc1OC | 7.96% (inactive)
